Structures are written as SMILES. Values without a mark were called inactive. Records with an inconclusive call do not appear. The source made the active and inactive calls. Unless noted, the call rests on the fitted dose curve; in most records, active means well fitted curve in the direction sought with a large enough effect in the repeat runs; inconclusive means weak or mixed curves; inactive means no such curve, though single readings can be large; an effect the other way counts as inactive or inconclusive.

The values that follow come from PubChem BioAssay (Tox21).

A short description of assay [1]: qHTS assay to identify small molecule antagonists of the sonic hedgehog signaling (Shh) pathway (AID 1259369; calls by dose curve; further: nearly all actives have a fitted effect of over 45% in size). Put shortly:
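Stable Gli1-Luc reporter NIH/3T3 clone; quantitative HTS in stimulated mode with conditioned medium. Luminescence measured after 24hr compound treatment at 37 C.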
For orientation: Quantitative high-throughput screening tests each substance at several concentrations.

For assay [2], the target named is Estrogen receptor beta (Homo sapiens) (UniProt Q92731). As to the kind of experiment: qHTS assay to identify small molecule agonists of the estrogen receptor beta (ER-beta) signaling pathway (AID 1259377; active means well fitted activation curve with a large enough effect in the signal ratio in the repeat runs, not every such curve was filed as active; the % refers to the signal ratio). In outline: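 Measured by fluorescence intensity from a B/G FRET beta-lactamase substrate (2 h, room temperature) in ER-beta-UAS-bla HEK293T cells treated with DMSO-dissolved compounds for 16 hr at 37C and 5% CO2.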
Sequence of Estrogen receptor beta (Homo sapiens) (Q92731 whole entry, looked up): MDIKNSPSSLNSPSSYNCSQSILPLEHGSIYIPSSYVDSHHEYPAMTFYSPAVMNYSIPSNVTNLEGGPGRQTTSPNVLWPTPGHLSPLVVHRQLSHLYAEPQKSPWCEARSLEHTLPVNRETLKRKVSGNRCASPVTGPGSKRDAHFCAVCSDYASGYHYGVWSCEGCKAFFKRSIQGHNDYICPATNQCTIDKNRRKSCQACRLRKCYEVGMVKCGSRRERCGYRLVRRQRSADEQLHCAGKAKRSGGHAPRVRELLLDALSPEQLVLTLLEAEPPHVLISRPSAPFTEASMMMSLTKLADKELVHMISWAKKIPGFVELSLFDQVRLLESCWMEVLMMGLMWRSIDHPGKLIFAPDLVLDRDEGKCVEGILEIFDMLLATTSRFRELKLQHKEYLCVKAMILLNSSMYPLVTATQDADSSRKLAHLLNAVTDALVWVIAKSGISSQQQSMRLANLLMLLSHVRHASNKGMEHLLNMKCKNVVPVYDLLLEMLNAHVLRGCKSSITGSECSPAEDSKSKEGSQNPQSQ

Assay [3] shares this target. Nature of the assay: qHTS assay to identify small molecule antagonists of the estrogen receptor beta (ER-beta) signaling pathway (AID 1259378; active means well fitted inhibition curve with a large enough effect in the signal ratio in the repeat runs, not every such curve was filed as active; the % refers to the signal ratio; further: potency means the concentration at half of the fitted maximal effect). Put shortly: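 Antagonist mode: compounds added to beta-lactamase reporter HEK293T ER-beta-UAS cells stimulated with E2 (1nM final), 16 hr at 37C. LiveBLAzer B/G FRET substrate, 2 hours room temperature, fluorescence read-out.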

The nature of assay [4]: qHTS assay to identify small molecule agonists of the estrogen receptor beta (ER-beta) signaling pathway - cell viability counter screen (AID 1259380). Further: nearly all actives have a fitted effect of over 30% in size. Put shortly:
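Steps: plate ER-beta-UAS-bla HEK293T cells, rest 6 hr; add compounds in DMSO; incubate 16 hr at 37C, 5% CO2; add FRET substrate 2 hr; add CellTiter-Glo, wait 30 min at room temperature; read luminescence.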

The nature of assay [5]: qHTS assay to identify small molecule antagonists of the estrogen receptor beta (ER-beta) signaling pathway - cell viability counter screen (AID 1259382).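 Further: HEK293T cells carrying ER-beta-UAS-bla reporter stimulated with estradiol; series mostly up to about 92 µM; nearly all actives have a fitted effect of over 55% in size.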 Put shortly:
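Viability is scored by CellTiter-Glo luminescence (30 min, room temperature) in ER-beta-UAS-bla HEK293T wells already read for reporter fluorescence. Compound exposure lasts 16 hr at 37C alongside 1nM 17-beta-estradiol in charcoal-stripped serum medium.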

Assay [6] can be described thus: qHTS assay to identify small molecule agonists or antagonists of the thyroid stimulating hormone receptor (TSHR) signaling pathway - wild type cell line counter screen (AID 1259384; calls by dose curve). Put shortly: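 Counter screen in untransfected Hek293: compounds (15-point titration, triplicate) plus phosphodiesterase inhibitor Ro20-1724 added after 18 h plating; 30 min RT. Intracellular cAMP via competitive d2/cryptate immunoassay, 1 h incubation.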

For assay [7], the target named is Thyrotropin receptor (Homo sapiens) (UniProt P16473). As to the kind of experiment: qHTS assay to identify small molecule antagonists of the thyroid stimulating hormone receptor (TSHR) signaling pathway (AID 1259385; calls by dose curve; further: nearly all actives have a fitted effect of over 20% in size). In outline:
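Antagonist mode: compound-treated TSHR-expressing HEK293 cells were stimulated with 1.5 ng/mL TSH (final) in presence of Ro20-1724 for 30 min at RT. HTRF cAMP detection after 1 h; each compound tested at 15 concentrations, triplicate.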

Assay [8] in a line: qHTS assay to identify small molecule agonists of the estrogen receptor alpha (ER-alpha) signaling pathway in the presence of an antagonist - cell viability counter screen (AID 1259386).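 Further: series mostly up to about 92 µM; cells exposed to compounds for 22 h at 37 °C before the viability read; nearly all actives have a fitted effect of over 30% in size.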 In outline: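 In this counter screen, compound effects on VM7Luc4E2 viability were tested in the presence of the antagonist ICI-182,780 at 10.0nM final. Compounds were dosed at 15 concentrations, exposure lasted 22hr, and the CellTiter-Fluor signal was read.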

Assay [9] has as its target Progesterone receptor (Homo sapiens) (UniProt P06401). As to the kind of experiment: qHTS assay to identify small molecule agonists of the progesterone receptor (PR) signaling pathway (AID 1346784; calls by dose curve; further: nearly all actives have a fitted effect of over 30% in size). Put shortly: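 The screen uses PR-UAS-bla HEK 293T cells in charcoal-stripped serum (2%). Compounds are applied for 16 hr at 37C after a 6 hr pre-incubation, and reporter activity is detected with a FRET beta-lactamase substrate after 2 hr at room temperature.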

Assay [10] shares this target. As to the kind of experiment: qHTS assay to identify small molecule antagonists of the progesterone receptor (PR) signaling pathway (AID 1346795; active means well fitted inhibition curve with a large enough effect in the signal ratio in the repeat runs, not every such curve was filed as active; the % refers to the signal ratio; further: potency means the concentration at half of the fitted maximal effect). In outline:
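After 6 hr plating at 37C in 2% stripped-serum medium, PR-UAS-bla HEK293T cells got compounds, then 1 nM R5020. Sixteen hours later, LiveBLAzer substrate was applied for 2 hr at room temperature and fluorescence was recorded.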

A short description of assay [11]: qHTS assay to identify small molecule antagonists of the progesterone receptor (PR) signaling pathway - cell viability counter screen (AID 1346798). Further: series mostly up to about 92 µM; nearly all actives have a fitted effect of over 50% in size. Put shortly: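 Viability was determined by ATP-based luminescence (CellTiter-Glo) in PR-UAS-bla HEK293T cells cultured in 2% charcoal-stripped serum and incubated 16 hr with compounds under R5020 stimulation.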
A short description of assay [12]: qHTS assay to identify small molecule agonists of the progesterone receptor (PR) signaling pathway - cell viability counter screen (AID 1346799; calls by dose curve; further: nearly all actives have a fitted effect of over 45% in size). In outline:
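Viability was scored by ATP luminescence (CellTiter-Glo, 30 min, room temperature) in the same wells used for the reporter readout, after 16 hr compound exposure of PR-UAS-bla HEK293T cells.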

Assay [13] can be described thus: qHTS assay to identify small molecule antagonists of the TGF-beta/Smad signaling pathway - cell viability counter screen (AID 1346824). Further: nearly all actives have a fitted effect of over 50% in size. In outline:
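Cytotoxicity counter-screen run in the same wells as the beta-lactamase Smad reporter read: CellTiter-Glo luminescence after 30 min at room temperature. HEK 293T SBE-bla cells had 5 hr compound exposure at 37 C with TGF-beta1 (0.25 ng/mL stock).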

Assay [14] in a line: qHTS assay to identify small molecule agonists of the TGF-beta/Smad signaling pathway - cell viability counter screen (AID 1346829). Further: top concentration of the series differs between compounds; nearly all actives have a fitted effect of over 45% in size. Put shortly: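 Here the cytotoxicity of library compounds is measured in SBE-bla HEK 293T cells treated for 5 hr, using CellTiter-Glo added to wells already read for the beta-lactamase reporter.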
A short description of assay [15]: qHTS assay to identify small molecule agonists of the TGF-beta/Smad signaling pathway (AID 1346859; active means well fitted activation curve with a large enough effect in the signal ratio in the repeat runs, not every such curve was filed as active; the % refers to the signal ratio; further: series mostly up to about 77 µM). Put shortly:
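Dual-wavelength fluorescence (460/530 nm emission) quantified beta-lactamase expression under the Smad binding element in HEK 293T cells following 5 hr compound treatment at 37 C.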

Assay [16] concerns the target Thyrotropin-releasing hormone receptor (Homo sapiens) (UniProt P34981). As to the kind of experiment: qHTS assay to identify small molecule antagonists of the thyrotropin-releasing hormone receptor (TRHR) signaling pathway (AID 1346877; active means well fitted inhibition curve with a large enough effect in the repeat runs, not every such curve was filed as active; further: series mostly up to about 51 µM). Put shortly:
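Kinetic fluorescence (3 min, 1 s resolution) following stimulation with TRH at 1 nM final; HEK293 cells bearing human TRHR; 5 min compound preincubation at RT; concentration-response over 15 points, triplicates.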

Assay [17] shares this target. Nature of the assay: qHTS assay to identify small molecule agonists of the thyrotropin-releasing hormone receptor (TRHR) signaling pathway (AID 1346891; calls by dose curve;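 further: HEK293 cells expressing TRHR with calcium dye readout; series mostly up to about 58 µM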). In outline: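 Kinetic fluorescence (3 min, 1 s intervals) reported intracellular calcium after compound transfer onto TRHR-Hek293 cells pre-loaded with dye for 2 h at 37 °C.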
The nature of assay [18]: qHTS assay to identify small molecule agonists of the androgen receptor (AR) signaling pathway in the presence of an antagonist - cell viability counter screen (AID 1259379).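 Further: MDA-kb2 human breast cancer cells carrying an MMTV luciferase reporter; series mostly up to about 92 µM; nearly all actives have a fitted effect of over 25% in size.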 In outline: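 Nilutamide-containing (3.0uM final) MDA-kb2 cultures, 3,000 cells/well, were treated with compounds across 15 concentrations. After 16 hr at 37C with no CO2, cell viability was determined by CellTiter-Fluor fluorescence in the luciferase assay wells.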

For assay [19], the target named is Estrogen receptor (Homo sapiens) (UniProt P03372). Nature of the assay: qHTS assay to identify small molecule agonists of the estrogen receptor alpha (ER-alpha) signaling pathway in the presence of an antagonist (AID 1259383; calls by dose curve; further: top concentration of the series differs between compounds; nearly all actives have a fitted effect of over 15% in size). In outline:
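Readout was ERE-driven luciferase luminescence in VM7Luc4E2 cells, which express full-length ER-alpha endogenously. Compounds were tested at 15 concentrations for 22hr alongside 10.0nM ICI-182,780 (final concentration).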

Sequence of Progesterone receptor (Homo sapiens) (P06401 whole entry, looked up): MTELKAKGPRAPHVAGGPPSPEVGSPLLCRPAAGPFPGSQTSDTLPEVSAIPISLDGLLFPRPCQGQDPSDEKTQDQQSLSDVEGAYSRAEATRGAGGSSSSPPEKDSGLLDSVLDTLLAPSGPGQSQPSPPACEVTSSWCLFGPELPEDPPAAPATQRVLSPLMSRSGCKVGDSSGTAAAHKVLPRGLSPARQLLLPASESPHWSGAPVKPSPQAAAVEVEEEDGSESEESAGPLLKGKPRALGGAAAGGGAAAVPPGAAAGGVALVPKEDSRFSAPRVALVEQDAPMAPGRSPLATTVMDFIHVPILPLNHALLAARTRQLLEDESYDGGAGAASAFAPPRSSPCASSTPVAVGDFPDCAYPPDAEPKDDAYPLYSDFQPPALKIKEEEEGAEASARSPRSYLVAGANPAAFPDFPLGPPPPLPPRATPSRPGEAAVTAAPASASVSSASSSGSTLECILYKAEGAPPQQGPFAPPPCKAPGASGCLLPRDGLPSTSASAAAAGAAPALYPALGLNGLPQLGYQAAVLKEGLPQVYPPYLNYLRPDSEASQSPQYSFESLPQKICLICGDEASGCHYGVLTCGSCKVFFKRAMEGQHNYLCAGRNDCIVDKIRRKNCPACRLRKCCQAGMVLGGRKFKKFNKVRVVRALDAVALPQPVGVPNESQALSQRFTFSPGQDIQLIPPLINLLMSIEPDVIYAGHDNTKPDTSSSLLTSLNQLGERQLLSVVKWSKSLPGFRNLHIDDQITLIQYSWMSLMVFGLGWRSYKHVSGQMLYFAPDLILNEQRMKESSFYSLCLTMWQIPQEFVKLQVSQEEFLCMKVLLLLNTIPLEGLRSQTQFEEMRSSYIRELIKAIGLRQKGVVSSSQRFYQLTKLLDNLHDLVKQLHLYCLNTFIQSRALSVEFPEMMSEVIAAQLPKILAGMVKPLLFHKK
Sequence of Thyrotropin receptor (Homo sapiens) (P16473 whole entry, looked up): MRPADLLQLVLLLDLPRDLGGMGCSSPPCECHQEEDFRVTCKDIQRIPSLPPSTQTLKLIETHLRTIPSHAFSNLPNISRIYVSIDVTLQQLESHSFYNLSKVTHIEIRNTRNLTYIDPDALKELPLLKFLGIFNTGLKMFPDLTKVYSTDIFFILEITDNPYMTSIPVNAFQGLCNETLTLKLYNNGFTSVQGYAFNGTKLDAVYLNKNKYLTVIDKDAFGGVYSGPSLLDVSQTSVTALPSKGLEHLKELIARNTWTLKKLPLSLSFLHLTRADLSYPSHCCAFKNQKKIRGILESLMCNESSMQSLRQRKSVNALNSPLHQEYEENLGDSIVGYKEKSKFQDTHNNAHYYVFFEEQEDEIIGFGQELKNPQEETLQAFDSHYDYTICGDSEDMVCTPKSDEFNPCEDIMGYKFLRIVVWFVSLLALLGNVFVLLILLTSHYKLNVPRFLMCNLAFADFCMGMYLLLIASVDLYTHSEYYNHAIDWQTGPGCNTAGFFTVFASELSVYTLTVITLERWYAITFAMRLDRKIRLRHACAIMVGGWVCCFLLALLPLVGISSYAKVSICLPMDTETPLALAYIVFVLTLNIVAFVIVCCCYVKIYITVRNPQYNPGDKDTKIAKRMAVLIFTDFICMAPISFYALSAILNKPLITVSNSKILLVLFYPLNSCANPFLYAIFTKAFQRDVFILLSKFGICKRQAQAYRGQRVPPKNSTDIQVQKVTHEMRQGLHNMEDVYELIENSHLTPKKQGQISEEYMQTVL
Sequence of Thyrotropin-releasing hormone receptor (Homo sapiens) (P34981 whole entry, looked up): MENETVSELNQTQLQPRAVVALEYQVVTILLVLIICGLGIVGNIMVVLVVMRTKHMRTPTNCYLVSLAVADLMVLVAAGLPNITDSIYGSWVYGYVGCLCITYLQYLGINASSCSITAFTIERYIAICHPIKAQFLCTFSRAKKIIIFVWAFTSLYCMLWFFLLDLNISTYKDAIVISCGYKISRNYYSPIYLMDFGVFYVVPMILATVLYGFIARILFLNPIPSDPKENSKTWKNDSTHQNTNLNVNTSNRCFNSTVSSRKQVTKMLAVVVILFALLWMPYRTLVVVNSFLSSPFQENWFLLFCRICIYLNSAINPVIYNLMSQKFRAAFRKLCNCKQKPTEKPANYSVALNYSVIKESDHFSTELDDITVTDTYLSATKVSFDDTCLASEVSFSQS
Sequence of Estrogen receptor (Homo sapiens) (P03372 whole entry, looked up): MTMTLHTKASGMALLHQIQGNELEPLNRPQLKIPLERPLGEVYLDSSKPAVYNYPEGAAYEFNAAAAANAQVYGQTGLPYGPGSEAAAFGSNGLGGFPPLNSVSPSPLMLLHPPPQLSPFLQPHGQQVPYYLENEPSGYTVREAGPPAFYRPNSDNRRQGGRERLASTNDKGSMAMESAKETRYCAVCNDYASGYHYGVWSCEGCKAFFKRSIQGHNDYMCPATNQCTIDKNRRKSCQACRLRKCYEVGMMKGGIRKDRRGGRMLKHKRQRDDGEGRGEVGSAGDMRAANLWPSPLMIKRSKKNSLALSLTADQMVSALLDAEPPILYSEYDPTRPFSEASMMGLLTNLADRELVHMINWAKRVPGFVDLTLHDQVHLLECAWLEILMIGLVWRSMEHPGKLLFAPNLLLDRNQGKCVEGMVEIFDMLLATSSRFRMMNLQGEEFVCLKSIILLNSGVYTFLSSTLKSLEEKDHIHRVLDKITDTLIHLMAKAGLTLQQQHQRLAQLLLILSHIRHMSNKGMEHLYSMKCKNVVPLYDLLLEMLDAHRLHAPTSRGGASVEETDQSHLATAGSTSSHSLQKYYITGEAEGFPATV

Take `O=C(O)C(S)C(S)C(=O)O` (stereo not given): the Potency result in [1], in assay [2], in assay [3], in assay [4], in assay [5] and in [6] was “inactive” each time. The Potency result in assay [7], in [8], in assay [9], in assay [10], in assay [11] and in assay [12] was “inactive” throughout. Moreover, the Potency entry in [13] and in assay [15] was “inactive” in each case. Moreover, in assay [14], the outcome was inactive.

For the compound `CC(C)(COC(=O)c1ccccc1)COC(=O)c1ccccc1`, the Potency result in assay [1], in [2], in assay [3], in assay [4], in assay [5] and in assay [6] was “inactive” each time. Further, the Potency entry in [8], in assay [11], in [13], in assay [15] and in assay [17] was “inactive” in each case. For the same compound, the call in assay [14] and in [16] was inactive.

`COc1cc(Cl)ccc1Oc1ccc(Cl)cc1Cl`: the Potency result in assay [1], in assay [2], in [3], in assay [18], in [4] and in [19] was “inactive” each time. For the same compound, the Potency result in assay [6], in assay [8], in [9], in assay [11], in assay [12] and in assay [13] was “inactive” each time. The Potency result in [15] and in [17] was “inactive” each time. Also, the Potency in assay [10] is 8.39 µM (active). Besides, the compound was classed as inactive in assay [14].

Consider `CCc1c(C(=O)NN2CCCCC2)nn(-c2ccc(Cl)cc2Cl)c1-c1ccc(Br)cc1`, for which the Potency entry in [1], in assay [2], in assay [18], in assay [19], in assay [6] and in assay [7] was “inactive” each time. The Potency result in assay [8], in assay [11], in assay [13] and in assay [17] was “inactive” throughout. Moreover, the Potency in assay [3] is 4.33 µM (active); in [10] it was 3.44 µM (active). For the same compound, the call in assay [14] and in [16] was inactive.

Take `Cc1cc(C(=O)O)ccc1[N+](=O)[O-]`: the Potency entry in assay [1], in assay [2], in assay [3], in assay [4], in assay [5] and in assay [19] was “inactive” in each case. Besides, the Potency entry in assay [6], in assay [7], in assay [8], in [9], in [11] and in assay [12] was “inactive” each time. Also, the Potency result in assay [13] and in [15] was “inactive” each time. Moreover, the result in assay [14] and in assay [16] was inactive.

`Nc1cc(C(=O)O)c(O)c(S(=O)(=O)O)c1`: the Potency result in [1], in [2], in assay [3], in [4], in assay [5] and in assay [6] was “inactive” throughout. The Potency result in [8], in assay [9], in [10], in [11], in assay [13] and in assay [15] was “inactive” in each case. For the same compound, the Potency entry in assay [17] is “inactive”. Further, the compound was called inactive in assay [14] and in assay [16].

Consider `O=[N+]([O-])c1ccc2[nH]ncc2c1`, for which the Potency result in assay [1], in assay [2], in assay [3], in assay [18], in [4] and in assay [19] was “inactive” in each case. The Potency entry in [6], in [8], in assay [9], in [11], in assay [12] and in assay [13] was “inactive” in each case. Also, the Potency entry in assay [15] and in assay [17] was “inactive” each time. Also, the compound was called inactive in assay [14] and in assay [16].

With `COc1cc(Cl)c(OC)cc1N`, the Potency entry in assay [1], in assay [2], in assay [3], in assay [18], in [4] and in [6] was “inactive” in each case. Also, the Potency entry in [8], in assay [9], in assay [11], in [12], in assay [13] and in [15] was “inactive” throughout. Also, the Potency result in [17] is “inactive”. For the same compound, the compound was classed as inactive in assay [14] and in [16].
